Only some compounds are listed: those with a hit (about 11% of all), similar ones and a draw of the others.
PLK1 PBD inh: blocks phosphopeptide binding to human PLK1 polo-box domain; Plk1 PBD binding of FITC phosphopeptide, fluorescence polarization; Potency, µM, actives largely listed as inhibitors; P53350; 360,000 compounds, 2.8% hits; note: series mostly up to about 57 µM; nearly all actives have a fitted effect of over 65% in size
JMJD2A Tudor inh: JMJD2A Tudor domain (human) inhibition; O75164; AlphaScreen JMJD2A-Tudor / H3K4me3 peptide binding; Potency, µM (doses to about 114 µM), hits mostly inhibitors; 390,000 compounds, 4.4% hits; note: nearly all actives have a fitted effect of over 50% in size
G9a block: G9a (human) methyltransferase inhibition. Potency, µM (highest dose often 102 µM), actives largely listed as inhibitors. Q96KQ7. 350,000 compounds, 8.8% hits. AID 504332. G9a H3K9 monomethylation, AlphaScreen, 2 h; note: nearly all actives have a fitted effect of over 75% in size
Target sequence (Q96KQ7 913-1193 limits assumed): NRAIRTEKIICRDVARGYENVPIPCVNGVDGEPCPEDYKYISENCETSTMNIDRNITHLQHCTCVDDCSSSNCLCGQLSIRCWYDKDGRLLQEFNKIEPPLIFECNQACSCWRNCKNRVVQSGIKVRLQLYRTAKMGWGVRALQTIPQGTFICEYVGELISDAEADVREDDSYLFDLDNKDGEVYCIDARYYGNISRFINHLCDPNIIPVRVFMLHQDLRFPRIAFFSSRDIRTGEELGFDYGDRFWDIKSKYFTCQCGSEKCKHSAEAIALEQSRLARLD
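Chemiluminescent proximity detection of H3K9 monomethylation, read after 10 min bead incubation in the dark. Reaction: 20 nM G9a, 500 nM biotin-H3K9 peptide, 20 uM SAM cofactor, 2 h, room temperature, following 15 min enzyme-compound preincubation.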
HP1b chromo inh: blocks HP1-beta chromodomain binding to methylated histone tails; 390,000 compounds, 0.56% hits; Potency, µM (highest dose often 114 µM), most hits filed as inhibitors; AID 540317; AlphaScreen HP1-beta / biotin-H3K9me3 peptide binding; note: nearly all actives have a fitted effect of over 70% in size
Target sequence (P83916 whole entry, looked up): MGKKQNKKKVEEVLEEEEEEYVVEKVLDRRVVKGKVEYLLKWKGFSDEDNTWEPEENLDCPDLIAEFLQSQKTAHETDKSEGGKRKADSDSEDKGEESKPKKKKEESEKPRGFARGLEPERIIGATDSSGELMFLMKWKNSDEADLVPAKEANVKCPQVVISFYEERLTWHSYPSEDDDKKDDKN
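Compound inhibition of the preformed complex between 50 nM HP1-beta and 50 nM biotinylated H3K9me3 peptide was read by AlphaScreen. Buffer was PBS pH 7.4 with 0.01% Tween-20. Incubations ran 30 min at room temperature, with 10 ug/mL donor/acceptor beads.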
BAZ2B block: inhibitors of human BAZ2B bromodomain | Potency, µM (doses to about 114 µM), usual class: inhibitors | AlphaScreen BAZ2B-H3K14Ac peptide displacement | 360,000 compounds, 4.4% hits | AID 504333; note: nearly all actives have a fitted effect of over 60% in size
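BAZ2B (50 nM) with biotin-H3(5-23)K14Ac peptide (50 nM) in PBS pH 7.4, 0.01% Tween-20, preformed 30 min, then compound 30 min at room temperature; top concentration 110uM. AlphaScreen streptavidin donor/nickel chelate acceptor beads (10 ug/mL final), 20 min dark, signal read.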
VDR inh: inhibitors of human vitamin D receptor; P11473; VDR-SRC2-3 peptide fluorescence polarization, 2 h; Potency, µM, actives largely listed as inhibitors; 400,000 compounds, 0.93% hits; AID 504847
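Measured by FP: displacement of SRC2-3 coactivator peptide from VDR by library compounds, following a two-hour ambient incubation.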
Of the large screens only hits and unclear results are named; the others gave an inactive call; ! = a repeat was not active. Calls come from the whole dose curve; as a rule, active = well fitted curve in the direction sought with a large enough effect; inconclusive = small, poorly fitted or top-dose-only effect, or another doubt; inactive = no such curve, though single readings can be large; an effect the other way counts as inactive or inconclusive.

Cc1nc2cnc(Oc3ccccc3)nc2n(Cc2cccs2)c1=O	none (no result: PLK1 PBD inh, JMJD2A Tudor inh, HP1b chromo inh, BAZ2B block)
COc1ccccc1-c1noc(-c2cc(OC)c(OC)c(OC)c2)n1	PLK1 PBD inh 8.4µM, JMJD2A Tudor inh inconclusive, HP1b chromo inh inconclusive, VDR inh inconclusive
COc1ccc(CNc2ncnc3c2[nH]c2cc(OC)c(OC)cc23)cc1	JMJD2A Tudor inh inconclusive, BAZ2B block inconclusive
COc1cc(C(=O)N/N=C(\C)Cc2ccccc2)cc(OC)c1OC	JMJD2A Tudor inh 8.9µM
C=CCNCC#CCOc1ccc(OC)cc1	JMJD2A Tudor inh 6.3µM, G9a block 10µM, HP1b chromo inh inconclusive, BAZ2B block inconclusive
Cc1c2n(c3ccccc13)CCN(C)C2	JMJD2A Tudor inh 22µM
Cc1ccc(NC(=O)c2oc3c(c2C)-c2[nH]ncc2CC3)c(Cl)c1	JMJD2A Tudor inh inconclusive, G9a block inconclusive (no result: PLK1 PBD inh)
CCOC(=O)N1CCc2c(sc3c2c(=O)n(Cc2ccccc2)c(=O)n3CC(=O)Nc2ccc(C)c(C)c2)C1	none (no result: PLK1 PBD inh)
C/C(=C\C(=O)c1ccccc1)Nc1ccc(O)cc1	JMJD2A Tudor inh inconclusive, G9a block 28µM, BAZ2B block inconclusive
O=C(CNC(=O)c1ccccc1)N/N=C/c1cc(Br)ccc1O	none
CCOC(=O)c1c(CN2CCN(C)CC2)oc2ccc(O)cc12	G9a block 50µM, BAZ2B block inconclusive
CCOC(=O)N1CCC(NC(=O)C2=CCN(S(=O)(=O)c3ccccc3)CC2)CC1	none
CCn1c(C)c(C)c2cc(C(=O)NCCc3ccc(C)cc3)ccc21	JMJD2A Tudor inh inconclusive, G9a block inconclusive (no result: PLK1 PBD inh)
COc1cc(/C=C2\SC(N)=NC2=O)cc(Br)c1O	BAZ2B block inconclusive
CCOc1ccc(NC(=O)c2ccc(-c3nc(COc4ccccc4)c(C)o3)cc2)cc1	none (no result: PLK1 PBD inh)
O=C(O)CCc1ccc(-c2ccc(Br)cc2)n1-c1cccc(O)c1	JMJD2A Tudor inh inconclusive, G9a block 44.7µM, HP1b chromo inh inconclusive, BAZ2B block inconclusive, VDR inh inconclusive
COc1ccc(S(=O)(=O)N2CCN(Cc3ccccc3OC)CC2)cc1	none (no result: JMJD2A Tudor inh, G9a block, HP1b chromo inh, BAZ2B block, VDR inh)
COC(=O)c1cnc(N2CCN(c3ccc(OC)cc3)CC2)c2ccccc12	JMJD2A Tudor inh 25µM, G9a block 13µM, BAZ2B block 22µM (no result: PLK1 PBD inh)
COc1cc(Cl)c(C)cc1NC(=O)c1ccc2c(SCC(=O)O)c3c(nc2c1)CCCC3	PLK1 PBD inh 42µM, JMJD2A Tudor inh inconclusive, BAZ2B block inconclusive, VDR inh inconclusive
COc1ccc(C2NC(=O)C(C#N)=C(S)N2c2ccccc2)cc1OC (stereo unspecified)	G9a block 45µM, VDR inh 45µM
CCOc1c(Br)cc(C2C=C(C(=O)O)Nc3ncnn32)cc1OC (stereo unspecified)	G9a block inconclusive (no result: PLK1 PBD inh)
O=C(NC(c1ccccc1)C(Cl)Cl)c1ccccc1 (stereo unspecified)	none
Cc1cc(NC(=O)CCC(=O)N(CC(=O)NCC2CCCO2)c2cccc(C)c2C)no1 (stereo unspecified)	none
CCn1c(C)c(C)c2cc(C(=O)NCCCN3CCCCC3)ccc21	JMJD2A Tudor inh inconclusive, G9a block inconclusive, BAZ2B block 40µM!
CCOC(=O)N1CCN(S(=O)(=O)c2ccc(C(=O)N(CCN(CC)CC)c3nc4c(C)cccc4s3)cc2)CC1	JMJD2A Tudor inh inconclusive, G9a block 50µM, BAZ2B block inconclusive
Cc1cc(C(=O)NP(=O)(N2CCOCC2)N2CCOCC2)c(C)n1-c1ccc(N(C)C)cc1	JMJD2A Tudor inh inconclusive, G9a block 22.4µM, BAZ2B block inconclusive, VDR inh inconclusive
Cc1ccc(NC(=O)Cn2c(=O)n(CCCCC(=O)NCc3ccc4c(c3)OCO4)c(=O)c3ccccc32)cc1	none (no result: PLK1 PBD inh)
COc1ccccc1Cn1c(=S)[nH]c2cc(C(=O)NCC3CCCO3)ccc2c1=O (stereo unspecified)	none
CCOc1cccc2cc(C(=O)Oc3ccc(OC)cc3)c(=O)oc12	G9a block 20µM
O=C(OCC(=O)N1CCCC1)c1ccccc1OCc1ccccc1	none
Nc1nc(N)c2[nH]c(=S)[nH]c2n1	PLK1 PBD inh 24µM, JMJD2A Tudor inh 3.5µM, HP1b chromo inh inconclusive (no result: G9a block, BAZ2B block)
O=C(CN1C2=NCCCN2c2ccccc21)c1ccc([N+](=O)[O-])cc1	G9a block 40µM
CCOc1ccc(N(CC(=O)NC2CCCCC2)C(=O)CCC(=O)Nc2nccs2)cc1	none
CC(=O)N1c2ccccc2[C@@H](C)[C@@H]1C	none
O=C(O)[C@H](CSCc1ccccc1)NS(=O)(=O)c1ccc(F)cc1	JMJD2A Tudor inh inconclusive, G9a block 10µM
S=c1[nH]nc(-c2ccco2)n1/N=C/C=C/c1ccco1	JMJD2A Tudor inh 3.5µM, G9a block 1.4µM, HP1b chromo inh inconclusive, BAZ2B block inconclusive
CCn1cnc2sc(C(=O)N(Cc3ccc(N(C)C)cc3)Cc3ccco3)c(C)c2c1=O	JMJD2A Tudor inh 50µM, G9a block 16µM, HP1b chromo inh 35µM, BAZ2B block 45µM
CCc1ccccc1N(C(=O)c1cccs1)C1C=CS(=O)(=O)C1 (stereo unspecified)	none
COCCNC(=O)C1CCCN(C(=O)c2nc3ccccc3s2)CC1 (stereo unspecified)	none (no result: JMJD2A Tudor inh, G9a block, HP1b chromo inh, BAZ2B block, VDR inh)
COc1ccccc1NC(=O)c1cc2c(=O)n(Cc3cccs3)ccc2nc1C	none (no result: PLK1 PBD inh)
Cc1ccc2c(=O)cc(CSc3ncn[nH]3)[nH]c2c1C	none (no result: PLK1 PBD inh)
O=c1ccc(S(=O)(=O)N2CCCC2)cn1Cc1ccc(F)cc1	G9a block 3.5µM
O=C(CN1C(=O)NC(Cc2c[nH]c3ccccc23)C1=O)Nc1ccc(F)cc1F (stereo unspecified)	none (no result: G9a block, BAZ2B block)
Clc1nc(NCc2cccs2)c2[nH]cnc2n1	VDR inh inconclusive (no result: PLK1 PBD inh, G9a block, BAZ2B block)
COc1ccccc1N1CCN(CCCNC(=O)c2nnc(Cc3ccc(F)cc3Cl)o2)CC1	none (no result: PLK1 PBD inh)
CCc1ccccc1NC(=O)CSc1nc(-c2ccccc2)nn1C(=O)c1cccc([N+](=O)[O-])c1	none (no result: PLK1 PBD inh, JMJD2A Tudor inh, HP1b chromo inh, VDR inh)
CCn1c(N2CCN(S(=O)(=O)c3ccccc3C(F)(F)F)CC2)nc2ccccc21	G9a block 50µM, BAZ2B block inconclusive
O=S(=O)(Cc1ccc(Cl)cc1)N1CCN(c2ncccn2)CC1	none
Oc1c(Br)cc(Cl)cc1C=Nc1ccccc1Br	PLK1 PBD inh inconclusive, G9a block 4µM
c1ccc2c(-c3ccc(OCCN4CCCCC4)cc3)c(-c3ccsc3)sc2c1	JMJD2A Tudor inh 40µM (no result: G9a block, BAZ2B block)
N#Cc1c(-n2ncnc2-c2ccc(F)cc2)sc2c1CCCCC2	JMJD2A Tudor inh inconclusive, G9a block inconclusive, HP1b chromo inh inconclusive, BAZ2B block 7.1µM (no result: PLK1 PBD inh)

Assay outcomes deposited in PubChem by National Center for Advancing Translational Sciences (NCATS).
